Here are results for eight compounds from PubChem BioAssay (NCI).

The structures appear in SMILES notation. This is part of a sample that, as a whole, favours compounds with a hit. Of some 83,000 tested, about 20% had one in any assay.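 How to read the values: 0–100, growth inhibition (40 = 60% inhibited); 0, no net growth; -100 to 0, cell death (-40 = 40% of starting cells died; -100 = all dead).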 A number with no mark means an inactive call. Active and inactive are the calls of the source. Rule for the calls: active = growth percent below 10; inactive = the rest.

Some test systems named below: HCT-15 colon; HT29 colon; SNB-75 CNS; SNB-19 CNS; U251 CNS; PC-3 prostate; SK-MEL-5 melanoma; UACC-62 melanoma; LOX IMVI melanoma; SK-MEL-28 melanoma; EKVX NSCLC; SN12C renal; UO-31 renal; TK-10 renal; ACHN renal; CAKI-1 renal; A498 renal; CCRF-CEM leukemia; MOLT-4 leukemia; SK-MEL-2 melanoma.
What all share (assay): NCI-60 one-dose screen, 48 h (100 = growth as untreated, 0 = no growth, -100 = all killed)
Holding throughout (settings): 10 µM unless noted

As for `Cn1cc(-c2csc(-c3cn(C(=O)OC(C)(C)C)c4ccccc34)n2)c2ccnc(Cl)c21`, the growth was 39.1% in the assay on HCT-15 colon; 35.4% in the assay on HT29 colon; 46.8% with SNB-75 CNS; 89.1% in the assay with SNB-19 CNS; 34.1% in the assay with U251 CNS; 40.5% in the assay with PC-3 prostate. In addition, the growth in the assay with SK-MEL-5 melanoma is 81.4%; in the assay with UACC-62 melanoma, 78.2%; in the assay on LOX IMVI melanoma, 52.8%; in the assay on SK-MEL-28 melanoma, 81.2%; with EKVX NSCLC, 62.8%; with SN12C renal, 55.1%. Moreover, the growth was 58.4% in the assay with UO-31 renal; 52.8% in the assay with TK-10 renal; 32.7% in the assay on ACHN renal; 80% in the assay with CAKI-1 renal; 88.4% with A498 renal; 61.7% in the assay with CCRF-CEM leukemia. Further, the growth in the assay on MOLT-4 leukemia is 66.8%.
Take `CN1CCN(CCOc2ccc(-c3cnc4c(-c5ccc(C(F)(F)F)cc5)cnn4c3)cc2)CC1`: the growth is -33.6% (active) in the assay with HCT-15 colon; -15.5% (active) in the assay with HT29 colon; 96.1% in the assay with SNB-75 CNS; 61.4% with SNB-19 CNS; 1.48% (active) in the assay with U251 CNS; 28.3% in the assay with PC-3 prostate. For the same compound, the growth with SK-MEL-5 melanoma is 64.4%; in the assay with UACC-62 melanoma it was 72.4%; in the assay with LOX IMVI melanoma, -89.9% (active); with SK-MEL-28 melanoma, 85.1%; in the assay with EKVX NSCLC it was 60.1%; in the assay on SN12C renal, 53.7%. Moreover, the growth was 38.1% with UO-31 renal; 67.4% in the assay on TK-10 renal; 58.8% in the assay on ACHN renal; 31% in the assay on CAKI-1 renal; 69.5% in the assay with A498 renal; -13.7% (active) with CCRF-CEM leukemia. The growth with MOLT-4 leukemia is -51.3% (active).
For the compound `COc1cc(/C=C/c2cc(/C=C/c3ccc(O)c(OC)c3)n(C(=O)Nc3ccc(F)cc3)n2)ccc1O`, the growth with HCT-15 colon is 10.6%; in the assay with HT29 colon it was -41.8% (active); in the assay on SNB-75 CNS, 26.9%; in the assay with SNB-19 CNS, 20.2%; in the assay with U251 CNS it was 13.4%; in the assay with PC-3 prostate it was 9.01% (active). In addition, the growth with SK-MEL-5 melanoma was -8.36% (active); in the assay with UACC-62 melanoma, 2.01% (active); with LOX IMVI melanoma it was 4% (active); in the assay on SK-MEL-28 melanoma it was 16.7%; in the assay on EKVX NSCLC, 26.9%; with SN12C renal, 17.9%. For the same compound, the growth in the assay on UO-31 renal is 14%; in the assay on TK-10 renal it was 38.1%; in the assay on ACHN renal it was 20.2%; in the assay with CAKI-1 renal, -7.81% (active); in the assay on A498 renal, 31.5%; with CCRF-CEM leukemia, 6.82% (active). Further, in the assay with MOLT-4 leukemia, the growth is -3.56% (active).
As to `COc1ccc(NC(=O)c2sc3nc4c(cc3c2N)CCCC4)cc1`, the growth in the assay with HCT-15 colon was 28.6%; in the assay on HT29 colon it was 0.414% (active); in the assay on SNB-75 CNS, 17.3%; in the assay on SNB-19 CNS, 34.7%; with U251 CNS, 22.6%; in the assay on PC-3 prostate, 26.9%. The growth in the assay on SK-MEL-5 melanoma was 5.04% (active); with UACC-62 melanoma, 43%; in the assay with LOX IMVI melanoma, 35.8%; with SK-MEL-28 melanoma it was 62.3%; in the assay with EKVX NSCLC, 44.3%; in the assay with SN12C renal it was 60.8%. Further, the growth with UO-31 renal was 48%; in the assay on TK-10 renal it was 38.8%; with ACHN renal, 49.3%; in the assay with CAKI-1 renal, 38.5%; in the assay on A498 renal, 5.75% (active); in the assay on CCRF-CEM leukemia it was 9.46% (active). Besides, the growth with MOLT-4 leukemia is 21.5%.
As for `CCCCCCCC/C=C\CCCCCCCCOc1ccccc1CC(=O)NCC[N+]1(C)CCCCC1`, the growth is 102% in the assay on HCT-15 colon; 9.78% (active) with HT29 colon; 49.3% with SNB-75 CNS; 52.6% with SNB-19 CNS; 39% with U251 CNS; 3.49% (active) with PC-3 prostate. Moreover, the growth in the assay with SK-MEL-5 melanoma was 86.5%; with UACC-62 melanoma, 53.8%; in the assay on LOX IMVI melanoma, 75.7%; in the assay on SK-MEL-28 melanoma, 84.2%; in the assay on EKVX NSCLC it was 93.4%; with SN12C renal it was 43.2%. The growth in the assay with UO-31 renal is 94.8%; in the assay on TK-10 renal it was 75.8%; in the assay with ACHN renal, 110%; in the assay on CAKI-1 renal, 81.9%; with A498 renal, 94.6%; with CCRF-CEM leukemia, 23.1%. Also, the growth with MOLT-4 leukemia is 20.5%.
`COc1ccc(-c2cc(-c3ccc(OC)cc3)nc(NCCCNc3ccnc4cc(Cl)ccc34)n2)cc1`: the growth is -77% (active) in the assay with HCT-15 colon; -59.6% (active) in the assay with HT29 colon; 112% with SNB-75 CNS; 93.3% in the assay with SNB-19 CNS; 70.7% in the assay with U251 CNS; 61.5% in the assay with PC-3 prostate. In addition, the growth in the assay with SK-MEL-5 melanoma was 22.7%; in the assay with LOX IMVI melanoma, -95% (active); with SK-MEL-28 melanoma, 37.5%; in the assay with SK-MEL-2 melanoma it was 83.9%; in the assay with EKVX NSCLC it was 80.4%; in the assay on SN12C renal, -62.3% (active). In addition, the growth is 48.9% in the assay with UO-31 renal; 127% in the assay with TK-10 renal; 96.2% with ACHN renal; 75.3% in the assay with CAKI-1 renal; 23.2% in the assay on A498 renal; 3.08% (active) with CCRF-CEM leukemia. Besides, in the assay on MOLT-4 leukemia, the growth is 1.68% (active).
`N#C/C(=C\c1ccc(-c2ccc(Cl)cc2)o1)c1ccc(Cl)cc1`: the growth was 79.2% in the assay with HCT-15 colon; 61.2% in the assay on HT29 colon; 14% with SNB-75 CNS; 62% in the assay with SNB-19 CNS; 21.6% in the assay with U251 CNS; 74.8% in the assay on PC-3 prostate. The growth is 91.4% with SK-MEL-5 melanoma; 49.2% in the assay with LOX IMVI melanoma; 99.7% with SK-MEL-28 melanoma; 96.5% in the assay with SK-MEL-2 melanoma; 49.5% in the assay with EKVX NSCLC; 30% in the assay on SN12C renal. Further, the growth with UO-31 renal is -11.6% (active); in the assay with TK-10 renal, 14.6%; with ACHN renal it was -20.1% (active); with CAKI-1 renal it was 38.4%; with A498 renal, 82.5%; in the assay on CCRF-CEM leukemia, 66.6%. Also, in the assay on MOLT-4 leukemia, the growth is 85.6%.
Consider `COC(=O)/C(CCC=C(C)C)=C1\[C@@H](OC(C)=O)C[C@@]2(C)[C@H]1CC(=O)[C@H]1[C@@]3(C)CCC(N4CCCC4)[C@@H](C)[C@@H]3CC[C@@]12C` (stereo partly specified), for which the growth is 73.4% with HCT-15 colon; 68.2% in the assay on HT29 colon; 99.2% in the assay on SNB-75 CNS; 107% in the assay with SNB-19 CNS; 101% with U251 CNS; 89.1% with PC-3 prostate. Further, the growth in the assay on SK-MEL-5 melanoma was 99.2%; in the assay with UACC-62 melanoma, 97.6%; with LOX IMVI melanoma, 101%; in the assay with SK-MEL-28 melanoma, 93.6%; in the assay with EKVX NSCLC it was 91.9%; with UO-31 renal, 70.2%. Further, the growth with TK-10 renal was 102%; with ACHN renal it was 104%; in the assay on CAKI-1 renal, 106%; in the assay on A498 renal it was 105%; with CCRF-CEM leukemia, 78.2%; with MOLT-4 leukemia it was 9.72% (active).
